MITF primary – blocks human microphthalmia-associated transcription factor | AlphaScreen MITF homodimerization, bead proximity signal | 650,000 compounds, 0.91% hits | AID 1259374 | inhibition, % at 2.6 µM; in the data active = inhibition above about 50%;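 also: 0% = vehicle wells with protein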
Target sequence (O75030 whole entry, looked up): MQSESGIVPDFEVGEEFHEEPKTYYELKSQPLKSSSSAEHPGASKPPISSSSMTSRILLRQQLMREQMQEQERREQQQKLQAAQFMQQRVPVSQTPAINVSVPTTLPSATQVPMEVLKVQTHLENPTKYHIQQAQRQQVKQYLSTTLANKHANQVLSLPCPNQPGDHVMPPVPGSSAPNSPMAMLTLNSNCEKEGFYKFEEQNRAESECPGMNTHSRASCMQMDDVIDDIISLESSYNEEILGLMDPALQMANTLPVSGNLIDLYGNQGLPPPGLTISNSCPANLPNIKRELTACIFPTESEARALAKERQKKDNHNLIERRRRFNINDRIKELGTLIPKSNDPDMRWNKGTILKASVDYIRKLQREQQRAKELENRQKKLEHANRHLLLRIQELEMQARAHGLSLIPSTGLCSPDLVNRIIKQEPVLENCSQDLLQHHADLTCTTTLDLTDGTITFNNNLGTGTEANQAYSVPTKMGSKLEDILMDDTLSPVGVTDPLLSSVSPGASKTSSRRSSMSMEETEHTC
TEAD-YAP inh – TEAD-YAP interaction inhibition; HEK-TIYL cells, TEAD-Gal4/YAP UAS-luciferase luminescence; 640,000 compounds, 1.4% hits; inhibition, % at 9.12 µM; in the data active = inhibition above about 32%;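 also: 0% = median of test compound wells and 100% = reference inhibitor wells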
FBW7 act – human FBW7 E3 ligase activation, primary screen | Q969H0 | AlphaScreen FBW7–phospho-cyclin E peptide binding, activator screen | normalized activity (activation), % at 26.1 µM | 650,000 compounds, 0.13% hits; in the data active = normalized activity above about 1.9%;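 also: purified mutant Fbw7 with reduced substrate affinity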
GPR151 ag – activates the human receptor GPR151; 650,000 compounds, 1% hits; PathHunter beta-arrestin GPR151 cells, luminescence; activation, % at 11.2 µM; Q8TDV0; in the data active = activation above about 4.9%;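 also: 0% = median of compound wells and 100% = cells with positive control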
GPR151 conf act – confirmation of human GPR151 activators; GPR151 PathHunter beta-arrestin cells, luminescence, 90 min; % of EA-reagent control over plate median; 6,700 tested, under 10 active; activation, % at 11.2 µM; shares compounds with GPR151 ag; AID 1508609;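 active = mean percent activation across replicates above the confirmation screen cutoff of 4.91%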
GPR119 counter – counter-screen for GPR151 activators: effect on human GPR119 | shares compounds with GPR151 ag | activation, % at 11.2 µM | AID 1508611 | 6,700 compounds, 0.3% hits | GPR119 PathHunter beta-arrestin cells, luminescence, 90 min; 0 = compound-well median, 100 = enzyme-acceptor control;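 active = mean percent activation in the counterscreen above 29.09%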;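 also: counterscreen on off-target GPR119 to flag nonselective hits from the GPR151 activator screen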
An asterisk follows results filed as active; x = not tested or not shown. Sampled rows, rich in hits. Any-hit rate of the full collection: about 3.5%.

SMILES	MITF primary	TEAD-YAP inh	FBW7 act	GPR151 ag	GPR151 conf act	GPR119 counter
CCCCN(CC)C(=O)c1ccc([N+](=O)[O-])cc1Cl	-18	4	0	7.7*	0	-5
COc1ccc(CNC(=O)C(=O)N/N=C/c2ccccc2[N+](=O)[O-])cc1	6	-2	0	0	x	x
Cc1cn2c(=O)c(C(=O)Nc3ccc(F)cc3F)cnc2s1	8	-40	0	2	x	x
O=C1N=C(N2CCOCC2)S/C1=C\c1cccc2ccccc12	17	-40	0	6.1*	0	-3
CCN1CCCC1CNS(=O)(=O)c1ccc(C(=O)Nc2ccccc2)cc1 (stereo unspecified)	6	-2	0	10*	0	7
COC(=O)C1=C(C)N=c2s/c(=C/c3cccs3)c(=O)n2C1c1ccc(OC(C)=O)cc1 (stereo unspecified)	19	-6	2	-1	x	x
O=C(NCc1nnc2n1CCN(Cc1ccc(C(F)(F)F)cc1)CC2)C1CCOC1 (stereo unspecified)	3	-2	0	0	x	x
COc1cccc(C(=O)NCCCc2ccc(N(C)C)cc2)c1OC	2	-18	0	5.3*	-1	-5
O=C1CCCN1CCCNc1nc(-c2csc3ccccc23)nc2c1ncn2-c1ccsc1	8	12	0	1	x	x
COc1ccc(-c2c(C)oc3cc(OCC(=O)OC(C)C)ccc3c2=O)cc1OC	10	2	0	0	x	x
O=C1NC(=O)/C(=C\c2ccc(OCc3ccc(C(=O)O)cc3)c(Br)c2)N1	-4	-12	0	1	x	x
COc1ccccc1/C=C/CN1CCNC(=O)C1CC(=O)NC1CCOCC1 (stereo unspecified)	-6	7	0	4.9*	-1	-11
COc1cc(OC)c(S(=O)(=O)N2CCCc3ccccc32)cc1NC(C)=O	11	-3	0	6.1*	0	2
O=S(=O)(Nc1ccc(-c2nc3ccccc3[nH]2)cc1)c1ccc(-n2cccn2)cc1	-20	1	0	5.8*	1	17
O=C(CC1C(=O)NCCN1CCc1ccccc1)NCCc1cscn1 (stereo unspecified)	1	4	0	2	x	x
Cc1ccc(CNS(=O)(=O)c2cc(C(=O)Nc3ccc(C(C)C)cc3)ccc2F)cc1	13	4	0	5.8*	1	7
CSCCC(C(=O)N1CCOCC1)N1C(=O)C2C3c4ccccc4C(c4ccccc43)C2C1=O (stereo unspecified)	3	2	0	-1	x	x
CCOC(=O)N1CCN(C(=O)CSc2ccc(-c3cccnc3)nn2)CC1	7	9	1	4.9*	1	6
O=S(=O)(NCc1ccco1)c1cccc2c(S(=O)(=O)NCc3ccco3)cccc12	11	-1	0	0	x	x
CCCOC(=O)C1=C(C)NC2=C(C(=O)CC(c3ccc(OC)c(OC)c3)C2)C1c1ccc(SC)cc1 (stereo unspecified)	1	-1	1	-1	x	x
CN(C)C(=O)NCCn1cnc2c1c(=O)n(C)c(=O)n2C	13	3	0	6.2*	-1	-2
Cc1ccccc1C(=O)NC(C)c1nnc2n1CCN(Cc1ccccc1F)CC2 (stereo unspecified)	6	3	0	-1	x	x
COc1ccc(C2NC(=O)NC(C)=C2C(=O)Nc2cccc(C)c2C)c(OC)c1 (stereo unspecified)	2	3	0	-1	x	x
CCOc1ccc(C2c3[nH]c4ccccc4c3CCN2C(=O)c2cc3cc(Br)ccc3o2)cc1 (stereo unspecified)	17	-4	0	-1	x	x
CCCn1c(SCc2ccc([N+](=O)[O-])cc2)nnc1-c1ccncc1	14	1	0	0	x	x
SMILES	MITF primary	TEAD-YAP inh	FBW7 act	GPR151 ag	GPR151 conf act	GPR119 counter
COc1cccc(CCN2C(=O)CCC2CCNCc2cccc(F)c2)c1 (stereo unspecified)	1	5	0	5.1*	0	6
O=C(CN1CCN(S(=O)(=O)c2ccc(Cl)cc2)CC1)c1ccc(F)cc1	-7	-6	0	15*	-1	-6
COC(=O)Cn1c(=O)c2c(nc3n(C)c(C)cn23)n(C)c1=O	-8	15	0	1	x	x
CCC(CC)NC(=O)COC(=O)c1cc(OC)c(OC)cc1[N+](=O)[O-]	-6	5	0	5.0*	0	2
Oc1ccc(Cl)cc1CNc1nc2ccccc2[nH]1	-4	-16	0	2	x	x
CCOC(=O)c1cccc(Nc2c(-c3ccc(C)c(C)c3)c(=O)c2=O)c1	2	-4	0	12*	1	-2
Cc1cccc(OCC(=O)Nc2ccc3c(c2)CCCN3C(=O)c2cccs2)c1	9	3	0	0	x	x
CCCS(=O)(=O)N1CCC(c2nc3ccccc3[nH]2)CC1	1	-7	0	-2	x	x

Compound activity (PubChem)
